# G9a inh: G9a (human) methyltransferase inhibition; Q96KQ7; G9a H3K9 monomethylation, AlphaScreen, 2 h; Potency, µM (top dose mostly 102 µM), without a hit: at the highest dose activity, negative = inhibition, usual class: inhibitors; 8.8% of 350,000 active; AID 504332; further: potency means the concentration at half of the fitted maximal effect; on the % scale 0 is the no-effect control and ±100 the full control effect; nearly all actives have a fitted effect of over 75% in size
#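 Chemiluminescent proximity detection of H3K9 monomethylation, read after 10 min bead incubation in the dark. Reaction: 20 nM G9a, 500 nM biotin-H3K9 peptide, 20 uM SAM cofactor, 2 h, room temperature, following 15 min enzyme-compound preincubation.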
# HP1b binding inh: blocks HP1-beta chromodomain binding to methylated histone tails. 0.56% of 390,000 active. AID 540317. AlphaScreen HP1-beta / biotin-H3K9me3 peptide binding. Potency, µM (highest dose often 114 µM), inactives show top-dose activity change, negative = inhibition, usual class: inhibitors. P83916; further: potency means the concentration at half of the fitted maximal effect; nearly all actives have a fitted effect of over 70% in size
#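 AlphaScreen: HP1-beta (50 nM) preformed 30 min with biotin-H3(1-18)K9me3 peptide (50 nM) in PBS pH 7.4, 0.01% Tween-20. Compound added for 30 min at RT, then streptavidin donor/nickel chelate acceptor beads (10 ug/mL) for 30 min.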
# CtBP-E1A inh: inhibitors of CtBP/E1A interaction. AlphaScreen GST-E1A/His-CtBP binding, 1536-well; active compounds read low. activity change, % (concentration not given with the values). 0.49% of 340,000 active; in the data active means activity change below about -65%; inconclusive means mostly about -30% to -63%; further: on the % scale 0 is the no-effect control and ±100 the full control effect
#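 In 5 uL wells, 23 nL compound meets equimolar GST-E1A and His-CtBP (5X stock 125 nM each) for 2 h, 37 °C. Beads (5X, 50 ug/mL) then 1 h, 37 °C, dark.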
# BAZ2B block: inhibitors of human BAZ2B bromodomain. Potency, µM (doses to about 114 µM), for inactives: top-dose activity change, negative = inhibition, most hits filed as inhibitors. Q9UIF8. AlphaScreen BAZ2B-H3K14Ac peptide displacement. 4.4% of 360,000 active; further: potency means the concentration at half of the fitted maximal effect; on the % scale 0 is the no-effect control and ±100 the full control effect; nearly all actives have a fitted effect of over 60% in size
#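 Inhibition is scored as reduced AlphaScreen emission. The BAZ2B/b-H3(5-23)K14Ac complex (50 nM each) in PBS pH 7.4, 0.01% Tween-20 meets compound (up to 110 uM) for 30 min at RT before bead addition.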
# Six1-Eya2 inh: inhibitors of human Six1/Eya2 interaction; 0.56% of 360,000 active; Q15475+O00167; activity change, % (concentration not given with the values); AlphaScreen GST-Six1/His-Eya2 binding, biochemical; active compounds read low; in the data active means activity change below about -65%; inconclusive means mostly about -30% to -63%; further: on the % scale 0 is the no-effect control and ±100 the full control effect
# Target sequence (O00167 whole entry, looked up): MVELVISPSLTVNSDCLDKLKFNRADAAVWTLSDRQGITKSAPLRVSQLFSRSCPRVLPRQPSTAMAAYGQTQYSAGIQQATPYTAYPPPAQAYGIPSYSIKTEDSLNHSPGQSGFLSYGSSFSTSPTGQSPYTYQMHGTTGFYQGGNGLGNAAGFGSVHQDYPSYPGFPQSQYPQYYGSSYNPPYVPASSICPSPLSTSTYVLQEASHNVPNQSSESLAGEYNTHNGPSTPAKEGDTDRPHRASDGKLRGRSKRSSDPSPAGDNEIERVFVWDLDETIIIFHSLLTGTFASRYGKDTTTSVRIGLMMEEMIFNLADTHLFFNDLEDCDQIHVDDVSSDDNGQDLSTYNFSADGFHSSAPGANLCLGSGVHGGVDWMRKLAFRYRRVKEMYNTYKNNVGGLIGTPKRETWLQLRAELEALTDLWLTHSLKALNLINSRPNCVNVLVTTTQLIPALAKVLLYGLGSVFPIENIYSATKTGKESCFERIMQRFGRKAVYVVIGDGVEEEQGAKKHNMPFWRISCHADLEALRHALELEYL
# Target sequence (Q15475 whole entry, looked up): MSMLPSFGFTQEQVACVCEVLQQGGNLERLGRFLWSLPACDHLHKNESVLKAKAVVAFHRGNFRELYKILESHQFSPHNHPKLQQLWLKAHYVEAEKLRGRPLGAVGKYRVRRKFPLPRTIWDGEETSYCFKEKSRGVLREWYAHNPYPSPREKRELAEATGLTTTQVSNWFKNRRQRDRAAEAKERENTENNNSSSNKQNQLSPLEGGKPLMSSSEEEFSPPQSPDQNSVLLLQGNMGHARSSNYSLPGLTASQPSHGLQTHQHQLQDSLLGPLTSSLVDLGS
#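 AlphaScreen with GST-Six1 and His-Eya2 (5X mix: 250 nM and 500 nM), glutathione donor and nickel acceptor beads; buffer 50 mM Tris pH 8.0, 300 mM NaCl, 1 mM TCEP; 1 h at 37 C in the dark.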
# JMJD2A Tudor inh: JMJD2A Tudor domain (human) inhibition; O75164; AlphaScreen JMJD2A-Tudor / H3K4me3 peptide binding; Potency, µM (titrated, usually from 114 µM), without a hit: at the highest dose activity change, negative = inhibition, actives largely listed as inhibitors; 4.4% of 390,000 active; further: potency means the concentration at half of the fitted maximal effect; on the % scale 0 is the no-effect control and ±100 the full control effect; nearly all actives have a fitted effect of over 50% in size
# The depositor's hits bear a star; ? = inconclusive; nt = no result given; ! = not active in a repeat; [ ] = dose if it differs, or a comment. A selection: hits, their analogues and other compounds. The true share with any hit is near 10%. Unless noted, the call rests on the fitted dose curve; in most records, active means well fitted inhibition curve with a large enough effect; inconclusive means small, poorly fitted or top-dose-only effect; inactive means no such curve, though single readings can be large or run the other way.
SMILES,G9a inh,HP1b binding inh,CtBP-E1A inh,BAZ2B block,Six1-Eya2 inh,JMJD2A Tudor inh
NC1CCc2cc(O)c(O)cc2C1 (configuration not stated),1.5µM*,?,-3,-4%,12,11µM*
COc1cc2c(cc1OC)[C@@]13CCN4CC5=CCOC6CC(=O)N2C1[C@H]6[C@@H]5C[C@@H]43 (some centres not stated),-2%[2.33 µM],nt,nt,nt,nt,nt
O=C(O)c1ccccc1S,40µM*,nt,nt,3%,nt,nt
COC(=O)c1ccccc1OC(=O)c1ccc(Br)o1,1%[12.7 µM],50%,7,12%,3,-9%
CC1OC(O[C@H]2C[C@@H](O)[C@]3(CO)[C@@H]4C(CC[C@]3(O)C2)[C@@]2(O)CC[C@H](C3=CC(=O)OC3)[C@@]2(C)C[C@H]4O)C(O)C(O)C1O (some centres not stated),28%[59 µM],nt,nt,nt,nt,nt
CCOc1ccc(N=C2SCCCN2C)cc1,3.5µM*,5%,7,-4%,3,?
C[Se]C[C@@H](N)C(=O)O,4µM*,-4%,4,?,-4,20µM*
O=C(NC1CC2CCCC(C1)N2)c1ccccc1 (configuration not stated),nt,42%,1,12%,0,-1%
N[C@@H](CCl)C(=O)O,21µM*,10%,4,nt,0,?
Cc1cccc(C)c1NC(=O)CN1CCCC1=O,-16%[59 µM],nt,nt,nt,nt,nt
COc1ccc2[nH]c3c(c2c1)CCN=C3C,8.9µM*,-29%,?,45µM*,-70*,35µM*
CC(C)C[C@H]1CNC(=S)N1CC1CCN(CC2CCC(C(C)(C)C)CC2)CC1 (some centres not stated),nt,47%,?,nt,-1,-31%
CCCCCn1c(NC(=O)c2ccco2)c(C(=O)OCC)c2nc3ccccc3nc21,50µM*,?,?,7%,?,?
O=C(O)[C@@H]1C[C@H]2C[C@@H](CP(=O)(O)O)CC[C@H]2CN1,nt,46%,nt,nt,nt,10%
CC(C)(COC(=O)C(c1ccccc1)c1ccccc1)CN1CCOCC1,nt,82%,29,nt,17,106%
Cc1ccc(/C=C2\C(=O)NC(=O)N(CCc3ccc(F)cc3)C2=O)s1,?,31%,11,-11%,1,-2%
C[C@]12CCC3C(CC[C@]4(O)CC(O)CC[C@@]34C=O)[C@]1(O)CCC2C1=CC(=O)OC1 (some centres not stated),-34%[2.33 µM],nt,nt,nt,nt,nt
O=C1NC(=S)N(c2ccc(F)cc2)C(=O)/C1=C/c1ccco1,?,nt,nt,1.8µM*,nt,nt
CN1CCN(/N=C/c2c(O)n(C)c(=O)n(C)c2=O)CC1,28µM*,18%,-10,-12%,12,-8%[57.1 µM]
Cc1ccccc1CN1CCNCC1,nt,43%,8,-21%,-1,-3%
CN(C)c1ccc(/C=C/c2cc[n+](C)c3ccccc23)cc1,?,45µM*,1,79µM*,-2,22µM*
CCn1cc(C(=O)O)c(=O)c2cc(F)c(N3CCNCC3)cc21,8.9µM*!,nt,nt,-8%,nt,nt
CN1CCN(c2nc(N)cc(=O)[nH]2)CC1,39%[0.501 µM],23%,nt,2%,4,-10%
CCc1ccc(CN2CCN(Cc3cc(Br)ccc3O)CC2)cc1,25µM*,25µM*,-3,45µM*,-3,22µM*
CC(C)n1c(/C=C\[C@@H](O)C[C@@H](O)CC(=O)O)c(-c2ccc(F)cc2)c2ccccc21,12%[21.5 µM],nt,nt,nt,nt,nt
Clc1ccc(N2CCN(Cc3ccccc3Cl)CC2)cc1,25µM*,?,0,?,0,4.5µM*

# Compound activity as filed in PubChem BioAssay.
